Compounds without any hit were thinned out: in the full panel of roughly 79,000, 15% have a hit. Activity calls are given as the source filed them. Cut-off read from the data, not from the text of the source: active = growth inhibition above about 70%; inactive = the rest.
Assay: NCI Yeast Anticancer Drug Screen. Data for the sgs1 strain (AID 173);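 note: 0% = growth of vehicle-only control cultures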
Details: S. cerevisiae sgs1 mutant, active compounds read high
Procedure: Growth inhibition of yeast strains with defined genetic alterations is measured as a screen for potential anti-cancer activity. Selected strains with alterations in DNA damage repair or cell cycle control were exposed to compounds and growth inhibition was measured relative to vehicle treated controls. The strain used in this assay is sgs1

Measured: growth inhibition

Cc1cc(I)ccc1N
inactive: at 1.2 µM 19% | at 3.7 µM 5% | at 11.0 µM 4%
active: at 33.0 µM 90% | at 100.0 µM 91%

N#CC(C(=O)Nc1ccccc1)C1=C(Cl)C(=O)c2ccccc2C1=O (stereo not given)
inactive: at 1.2 µM 8% | at 3.7 µM 41%
active: at 11.0 µM 96% | at 33.0 µM 97% | at 100.0 µM 96%

CC(=O)OCC(=O)C1(O)CCC2C3CCC4CCCCC4(C)C3CCC21C (stereo not given)
active: at 100.0 µM 79%
inactive: at 1.2 µM -16% | at 3.7 µM -16% | at 11.0 µM 14% | at 33.0 µM 38%

S=C(N/N=C(/c1ccccc1)c1ccccn1)N1CCCCCC1
inactive: at 1.2 µM 4% | at 3.7 µM 10% | at 11.0 µM 11% | at 33.0 µM 10% | at 100.0 µM 7%

O=C1C(=O)c2ccccc2C=C1[N+](=O)[O-]
inactive: at 1.2 µM 4% | at 3.7 µM 11% | at 11.0 µM 30% | at 33.0 µM 65%
active: at 100.0 µM 92%

COc1cc(C2C3=C(COC3=O)Oc3cc4c(cc32)OCO4)ccc1O (stereo not given)
inactive: at 1.2 µM -4% | at 3.7 µM -6% | at 11.0 µM -6% | at 33.0 µM 14% | at 100.0 µM 59%

O=C(N=Nc1ccccc1Cl)NNc1ccccc1Cl
inactive: at 1.2 µM 9% | at 3.7 µM 5% | at 11.0 µM 9% | at 33.0 µM 21% | at 100.0 µM 19%

Cc1ccc(CCC2=CCCc3c2ccc2ccccc32)cc1
inactive: at 1.2 µM -5% | at 3.7 µM -4% | at 11.0 µM -1% | at 33.0 µM 0% | at 100.0 µM 3%
